In PubChem BioAssay (NCATS):
Records with an inconclusive call do not appear. The source made the active and inactive calls. Calls come from the whole dose curve; as a rule, active = well fitted cell-killing curve with a large enough effect; inconclusive = small, poorly fitted or top-dose-only effect, or effect the other way; inactive = flat fitted curve, though single readings scatter.

Tests used:
Assay in all cases: Primary qHTS to identify gynecologic anti-cancer compounds using libraries of approved drugs and bioactive compounds (AID 1345084); note: nearly all actives have a fitted effect of over 55% in size
[1] = system: C33A; settings: Gynecologic cancer cell panel viability, ATPlite luminescence, 48 h; series mostly up to 57.5 µM
Outline: (§1)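 Measured: luminescence after ATPlite addition (15 min, RT). Exposure: 48 h, 37 C, 5% CO2.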

[2] = system: CAOV3; settings: Gynecologic cancer cell panel viability, ATPlite luminescence, 48 h; series mostly up to 57.5 µM
Outline: as §1

[3] = system: CASKI; settings: Gynecologic cancer cell panel viability, ATPlite luminescence, 48 h; series mostly up to 57.5 µM
Outline: as §1

[4] = system: Es-2; settings: Gynecologic cancer cell panel viability, ATPlite luminescence, 48 h; series mostly up to 57.5 µM
Outline: as §1

[5] = system: HeLa; settings: Gynecologic cancer cell panel viability, ATPlite luminescence, 48 h; series mostly up to 57.5 µM
Outline: as §1

[6] = system: Hek293T; settings: Gynecologic cancer cell panel viability, ATPlite luminescence, 48 h, control line for the selectivity index; series mostly up to 57.5 µM
Outline: as §1

[7] = system: JEG-3; settings: Gynecologic cancer cell panel viability, ATPlite luminescence, 48 h; series mostly up to 57.5 µM
Outline: as §1

[8] = system: OV90; settings: Gynecologic cancer cell panel viability, ATPlite luminescence, 48 h; series mostly up to 57.5 µM
Outline: as §1

[9] = system: PA-1; settings: Gynecologic cancer cell panel viability, ATPlite luminescence, 48 h; series mostly up to 57.5 µM
Outline: as §1

[10] = system: SKOV3; settings: Gynecologic cancer cell panel viability, ATPlite luminescence, 48 h; series mostly up to 57.5 µM
Outline: as §1

[11] = system: Tov-21-G; settings: Gynecologic cancer cell panel viability, ATPlite luminescence, 48 h; series mostly up to 57.5 µM
Outline: as §1

[12] = system: Tov112D; settings: Gynecologic cancer cell panel viability, ATPlite luminescence, 48 h; series mostly up to 57.5 µM
Outline: as §1
% is set by controls: 0 for no effect and ±100 for the full control effect.

COc1cc(/C=C/CO)cc(OC)c1O[C@@H]1O[C@H](CO[C@@H]2O[C@H](CO)[C@@H](O)[C@H](O)[C@H]2O)[C@@H](O)[C@H](O)[C@H]1O
inactive: Potency [1] | Potency [2] | Potency [3] | Potency [4] | Potency [5] | Potency [6] | Potency [7] | Potency [8] | Potency [9] | Potency [10] | Potency [11] | Potency [12]

CC(=O)O[C@H]1[C@@H](O)[C@H](O[C@H]2[C@@H]3C=CO[C@@H](O[C@H]4O[C@@H](CO)[C@H](O)[C@@H](O)[C@@H]4O)[C@@H]3[C@@]3(CO)O[C@@H]23)O[C@@H](C)[C@@H]1OC(=O)/C=C/c1ccccc1
inactive: Potency [1] | Potency [2] | Potency [3] | Potency [4] | Potency [5] | Potency [6] | Potency [7] | Potency [8] | Potency [9] | Potency [10] | Potency [11] | Potency [12]

COc1c2c(cc3c1-c1c(cc4c(c1OC)OCO4)CC(C)C(C)C3)OCO2 (stereo unspecified)
inactive: Potency [1] | Potency [2] | Potency [3] | Potency [4] | Potency [5] | Potency [6] | Potency [7] | Potency [8] | Potency [9] | Potency [10] | Potency [11] | Potency [12]

CC(=O)OC1C[C@]2(C)C(O)CC(C)=C[C@H](OC(=O)c3ccc(O)cc3)C2[C@]1(O)C(C)C (stereo partly specified)
inactive: Potency [1] | Potency [2] | Potency [3] | Potency [4] | Potency [5] | Potency [6] | Potency [7] | Potency [8] | Potency [9] | Potency [10] | Potency [11] | Potency [12]

CC1(C)CC[C@]2(C(=O)O[C@@H]3O[C@H](CO)[C@@H](O)[C@H](O)[C@H]3O)CC[C@]3(C)C(=CCC4[C@@]5(C)C[C@@H](O)[C@H](O)C(C)(C)C5[C@H](O)C[C@]43C)[C@@H]2[C@@H]1O (stereo partly specified)
inactive: Potency [1] | Potency [2] | Potency [3] | Potency [4] | Potency [5] | Potency [6] | Potency [7] | Potency [8] | Potency [9] | Potency [10] | Potency [11] | Potency [12]

C[C@@H]1O[C@@H](OC[C@H]2O[C@@H](Oc3cc(O)cc4c3C(=O)C(O)(Cc3ccc(O)cc3)O4)[C@H](O)[C@@H](O)[C@@H]2O)[C@H](O)[C@H](O)[C@H]1O (stereo partly specified)
inactive: Potency [1] | Potency [2] | Potency [3] | Potency [4] | Potency [5] | Potency [6] | Potency [7] | Potency [8] | Potency [9] | Potency [10] | Potency [11] | Potency [12]

O=C(O)CC(=O)OC[C@H]1O[C@@H](Oc2ccc3c(c2)OC[C@H]2c4cc5c(cc4O[C@@H]32)OCO5)[C@H](O)[C@@H](O)[C@@H]1O
inactive: Potency [1] | Potency [2] | Potency [3] | Potency [4] | Potency [5] | Potency [6] | Potency [7] | Potency [8] | Potency [9] | Potency [10] | Potency [11] | Potency [12]

CC/C=C\CCO[C@@H]1O[C@H](CO[C@@H]2OC[C@H](O)[C@H](O)[C@H]2O)[C@@H](O)[C@H](O)[C@H]1O
inactive: Potency [1] | Potency [2] | Potency [3] | Potency [4] | Potency [5] | Potency [6] | Potency [7] | Potency [8] | Potency [9] | Potency [10] | Potency [11] | Potency [12]

CC(=O)O[C@H]1[C@H](O[C@H]2[C@@H]3C=CO[C@@H](O[C@@H]4O[C@H](CO)[C@@H](O)[C@H](O)[C@H]4O)[C@@H]3[C@@]3(CO)O[C@@H]23)O[C@@H](C)[C@H](OC(=O)/C=C/c2ccccc2)[C@H]1OC(=O)/C=C/c1ccccc1
inactive: activity change, negative = cytotoxicity [1] 1.54% [at 11.6 µM] | activity change, negative = cytotoxicity [2] 23.2% [at 11.6 µM] | activity change, negative = cytotoxicity [3] 9.13% [at 11.6 µM] | activity change, negative = cytotoxicity [4] 2.44% [at 11.6 µM] | activity change, negative = cytotoxicity [5] -1.93% [at 11.6 µM] | activity change, negative = cytotoxicity [6] -2.9% [at 11.6 µM] | activity change, negative = cytotoxicity [7] -3.47% [at 11.6 µM] | activity change, negative = cytotoxicity [8] 3.4% [at 11.6 µM] | activity change, negative = cytotoxicity [9] 16.9% [at 11.6 µM] | activity change, negative = cytotoxicity [10] 5.38% [at 11.6 µM] | activity change, negative = cytotoxicity [11] -0.504% [at 11.6 µM] | activity change, negative = cytotoxicity [12] 5.71% [at 11.6 µM]

O=C(CN1C(=O)C2(CCCC2)NCC1c1cc(F)cc(F)c1)Nc1ccc2c(c1)CC1(C2)C(=O)Nc2ncccc21 (stereo unspecified)
inactive: Potency [1] | Potency [2] | Potency [3] | Potency [4] | Potency [5] | Potency [6] | Potency [7] | Potency [8] | Potency [9] | Potency [10] | Potency [11] | Potency [12]

COc1cc(C)c(C(=O)Oc2cc(C)c(C(=O)Oc3cc(C)c(C(=O)NC(C)C(=O)O)c(O)c3)c(O[C@@H]3O[C@H](CO)[C@@H](O)[C@H](O)[C@H]3OC(C)=O)c2)c(OC)c1 (stereo partly specified)
inactive: Potency [1] | Potency [2] | Potency [3] | Potency [4] | Potency [5] | Potency [6] | Potency [7] | Potency [8] | Potency [9] | Potency [10] | Potency [11] | Potency [12]

C/C1=C\CCC2=C[C@@H](OC2=O)c2c(C)coc2C1
inactive: Potency [1] | Potency [2] | Potency [3] | Potency [4] | Potency [5] | Potency [6] | Potency [7] | Potency [8] | Potency [9] | Potency [10] | Potency [11] | Potency [12]

CCOC(=O)c1cc(C#N)c(N2CCC(C(=O)NS(=O)(=O)Cc3ccccc3)CC2)nc1C
inactive: Potency [1] | Potency [2] | Potency [3] | Potency [4] | Potency [5] | Potency [6] | Potency [7] | Potency [8] | Potency [9] | Potency [10] | Potency [11] | Potency [12]
